In PubChem BioAssay AID488969 (Vanderbilt High Throughput Screening Facility, 2010):
Over roughly 110,000 compounds, “z-score” has its median near -0.1; the highest 2% begin near 2. The entries come from a sample that favours the highest values as a whole. Active and inactive are the calls of the source.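 How the source made its calls: active means z-score in the third read window above 3 or below -3; inactive means the rest.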

target: Metabotropic glutamate receptor 8 (Rattus norvegicus) (UniProt P70579); test: rat mGluR8 modulators via GIRK flux, primary screen, cell-based, thallium flux, HTS (AID 488969); details: HEK293 rat mGluR8, GIRK (G protein-gated inwardly rectifying potassium channel) thallium flux, FluoZin2; at 10 µM; stronger effect = higher value; submaximal glutamate (EC20) added with thallium
Sequence (P70579 whole entry, looked up): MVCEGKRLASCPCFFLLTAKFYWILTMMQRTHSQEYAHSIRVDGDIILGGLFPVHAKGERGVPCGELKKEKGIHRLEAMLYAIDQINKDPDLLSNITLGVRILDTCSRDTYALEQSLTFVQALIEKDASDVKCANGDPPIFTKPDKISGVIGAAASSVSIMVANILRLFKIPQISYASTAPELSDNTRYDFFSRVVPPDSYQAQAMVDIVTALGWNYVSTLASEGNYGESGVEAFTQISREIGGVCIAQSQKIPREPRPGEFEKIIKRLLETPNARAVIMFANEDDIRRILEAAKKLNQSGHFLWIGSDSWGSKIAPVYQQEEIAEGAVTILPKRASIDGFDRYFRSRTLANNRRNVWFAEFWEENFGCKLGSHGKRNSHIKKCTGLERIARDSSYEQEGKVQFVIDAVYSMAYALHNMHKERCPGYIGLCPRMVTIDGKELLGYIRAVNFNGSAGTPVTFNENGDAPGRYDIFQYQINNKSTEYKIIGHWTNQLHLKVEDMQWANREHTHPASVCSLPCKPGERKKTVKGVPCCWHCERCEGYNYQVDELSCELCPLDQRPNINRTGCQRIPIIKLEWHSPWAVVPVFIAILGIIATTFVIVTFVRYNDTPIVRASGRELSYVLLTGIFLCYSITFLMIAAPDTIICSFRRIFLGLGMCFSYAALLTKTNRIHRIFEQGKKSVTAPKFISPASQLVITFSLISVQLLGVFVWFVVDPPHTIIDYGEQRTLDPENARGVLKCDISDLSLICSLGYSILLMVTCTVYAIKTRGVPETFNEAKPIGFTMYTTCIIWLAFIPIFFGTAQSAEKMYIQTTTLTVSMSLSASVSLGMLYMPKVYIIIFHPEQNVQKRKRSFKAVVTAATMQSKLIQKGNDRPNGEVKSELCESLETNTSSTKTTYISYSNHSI

| SMILES | z-score |
| --- | --- |
| COC(=O)c1c(NC(=O)c2ccco2)sc2c1CCC2 | -0.464 |
| CC(=O)Nc1cc(C(F)(F)F)ccc1Oc1cccc(Br)c1 | -0.653 |
| NC(=O)c1ccccc1OCC(=O)NC12CC3CC(CC(C3)C1)C2 | -0.0638 |
| COCc1nnc(NC(=O)C(C)C)s1 | 3.48 (active) |
| O=C(CCn1c(=O)sc2ccccc21)Nc1ccon1 | -0.246 |
| CCOC(=O)c1c(NC(=O)C2C3CCC(O3)C2C(=O)O)sc(C)c1-c1ccc(C)cc1 (stereo unspecified) | -0.26 |
| O=[N+]([O-])c1ccc(-c2cn(-c3ccccc3)c(=S)[nH]2)cc1 | -0.00967 |
| Cc1cc(=O)oc(C)c1C(=O)N1CCN(C(c2ccccc2)c2ccccc2)CC1 | 0.596 |
| O=C(Cn1nc(Cl)nc1Cl)c1cc2ccccc2oc1=O | -0.931 |
| CCCC1COC(Cn2cncn2)(c2ccc(C)cc2)O1 (stereo unspecified) | 10.6 (active) |
| O=C(NC(=S)Nc1ccccc1)c1ccc(-c2ccccc2)cc1 | 0.0142 |
| CCn1cnc2sc(C(=O)N3CCN(Cc4ccc5c(c4)OCO5)CC3)c(C)c2c1=O | 2.58 |
| CN1C(=O)C(O)(C2OC(C)(C)CCC2=O)c2ccccc21 (stereo unspecified) | -0.0799 |
| CC1CC(C)CN(CCCn2c(=S)[nH]c3ccccc3c2=O)C1 (stereo unspecified) | 14.4 (active) |
| COCC(C)n1c(SCC(=O)NC(=O)Nc2ccc3c(c2)OCCO3)nc2ccccc2c1=O (stereo unspecified) | -1.25 |
| O=C(Nc1ccc(N2CCOCC2)cc1N1CCOCC1)c1cccs1 | -0.508 |
| COc1cc(/C=C(\C#N)C(N)=O)ccc1OS(=O)(=O)c1ccc(C)cc1 | -0.309 |
| Nc1ccc(C(=O)OCC(=O)NC2CCCc3ccccc32)cc1[N+](=O)[O-] (stereo unspecified) | -0.347 |
| CN(C)CCNC(=O)c1cc2c(s1)-c1ccccc1OC2 | 3.28 (active) |
| CCCCc1ccc(S(=O)(=O)NCCc2ccncc2)cc1 | 0.298 |
| O=C(CCSCc1ccc(Cl)cc1)NCCC1=CCCCC1 | -0.242 |
| CC(=O)Nc1cccc2c1C(=O)N(c1cccc(C)c1)C2=O | 3.13 (active) |
| CCCCNC(=O)c1ccc(N2CCC3(CC2)OCCO3)c([N+](=O)[O-])c1 | -0.757 |

| SMILES | z-score |
| --- | --- |
| CCCCCCCCc1nc(=S)[nH][nH]1 | 15.3 (active) |
| O=c1c2c(nc3c(-c4cccc5ccccc45)c[nH]n13)CCC2 | -0.52 |
| O=c1c2ccc(Cl)cc2[nH]c(=S)n1Cc1cccnc1 | 2.08 |
| CCOC(=O)NCc1ccc(S(=O)(=O)Nc2ccc(C)cc2)cc1 | 0.21 |
| COc1ccc(/C=N/NC(=O)CCCOc2ccc(Cl)cc2Cl)cc1 | -0.126 |
| NC(=O)c1ccc(Cc2ncc(C(F)(F)F)cc2Cl)s1 | 4.24 (active) |
| CC(Oc1ccc(Cl)cc1Cl)C(=O)NN=C1CCN(C)CC1 (stereo unspecified) | -0.0448 |
| Cn1c(=O)c2c(O)cc(=O)[nH]c2n(-c2ccccc2)c1=O | -0.00781 |
| Nc1cc(=O)[nH]c(SCC(=O)Nc2cccc(Cl)c2)n1 | 0.151 |
| Cc1cc(-c2n[nH]c(=S)n2/N=C/c2ccc(Br)s2)n[nH]1 | 4.55 (active) |
| CC1CCCCN1C(=O)Nc1cccc(Cl)c1 (stereo unspecified) | 0.789 |
| COc1ccc(C2CC(c3ccccc3)Nc3nc(N)nn32)cc1 (stereo unspecified) | -0.316 |
| Clc1ccc(-n2ncc3c(NCc4ccc5c(c4)OCO5)ncnc32)cc1 | -0.426 |
| CC1CCN(c2oc(-c3ccccc3F)nc2C#N)CC1 | 2.57 |
| Cc1nn(Cc2ccc(Br)cc2)c(C)c1NC(=O)c1nn(C)cc1Cl | -0.296 |
| Cc1c(-n2c(=S)[nH]c3ccccc3c2=O)c(=O)n(-c2ccccc2)n1C | 0.153 |
| O=C(Cn1c(=O)oc2ccccc21)Nc1nnc(N2CCCCCC2)s1 | -0.181 |
| COc1cccc(NC(=O)N(Cc2cc3cc(C)cc(C)c3[nH]c2=O)CC2COCCO2)c1 (stereo unspecified) | -0.438 |
| CC(CNC(=O)c1cc(Cl)ccc1[N+](=O)[O-])NC(=O)c1cc(Cl)ccc1[N+](=O)[O-] (stereo unspecified) | -0.0709 |
| CC(C)(C)c1csc(NC(=O)c2ccc3nccnc3c2)n1 | 5.29 (active) |
| CCN(CC)C(=S)SCC(=O)Nc1nc(-c2ccccc2)c(-c2ccccc2)o1 | -0.0668 |
| CCN(C(=O)CSc1ncccc1C(=O)OC(C)C)c1cccc(C)c1 | -0.441 |
| O=C(Cn1nc(Cc2ccncc2)c2ccccc2c1=O)N1CCN(C(=O)c2ccco2)CC1 | 3.76 (active) |

| SMILES | z-score |
| --- | --- |
| CSc1ccccc1C(=O)Nc1cccc(C)c1 | -0.792 |
| COC(=O)C(CC(C)C)NC(=O)c1ccc(F)cc1 (stereo unspecified) | -0.19 |
| CCOC(=O)C1CCCN(C(=O)c2cnn3c(C(F)(F)F)cc(-c4ccccc4)nc23)C1 (stereo unspecified) | -2.11 |
| CS(=O)(=O)Nc1ccc2c(c1)nc1n2CCOC1 | -0.149 |
| Cc1noc(C)c1S(=O)(=O)N1CCC(C(=O)N(C)Cc2ccccc2)CC1 | -0.182 |
| COc1cccc(NC(=O)CSc2nc(N)cc(N)n2)c1 | 3.37 (active) |
| CN(C(=O)Nc1ccc(S(=O)(=O)N(C)C)cc1)C1CCCCC1 | -0.0267 |
| Cc1c(NC(=O)C2C3C=CC(C3)C2C(=O)O)c(=O)n(-c2ccccc2)n1C (stereo unspecified) | 0.15 |
| COc1ccc(CN2C(=O)c3ccccc3C(/C=N/OCc3ccc(Cl)cc3)C2=O)cc1 (stereo unspecified) | 0.378 |
| CC(C)(C)C(=O)Nc1cccc(C(=O)c2cccc(NC(=O)C(C)(C)C)c2)c1 | -0.249 |
| COc1cc(OC)c(OC)cc1/C=N/NC(=O)c1ccc(=O)n(C)c1 | -0.238 |
| OCCNCCCOc1ccc(Cl)cc1Br | 0.496 |
| CC(=O)N1CCN=C1SCc1ccccc1 | -0.898 |
| N#Cc1ccc(C(=O)Nc2cc(S(=O)(=O)Nc3ccc(Cl)cc3)ccc2N2CCCCC2)cc1 | -0.309 |
| CCn1c(SCc2nc(-c3ccc(OC)c(OC)c3)no2)nnc1-c1cccs1 | -1.5 |
| Cc1scc(C(=O)N/N=C/c2ccc(OC(C)C)cc2)c1C | 0.164 |
| CCn1c(SCC(N)=O)nc2c(c1=O)C1(CCCC1)Cc1ccccc1-2 | 5.27 (active) |
| CS(=O)(=O)Nc1ccc(-c2n[nH]c(=S)n2-c2ccccc2)cc1 | 0.118 |
| O=C(Nc1ccc2c(c1)OCCO2)c1ccc2nccnc2c1 | 0.215 |
| CCn1c(SCC(=O)Nc2ccccc2OC)nc2ccccc2c1=O | -0.373 |
| N#Cc1c(N)sc2c1CCN(CCc1ccccc1)C2 | 0.208 |
| O=C(OCc1nc2ccc(Cl)cc2n1CCO)c1ccc(O)cc1 | -0.133 |
| CCOC(=O)c1cc(NC(=O)c2cc(C)on2)cc(C(=O)OCC)c1 | -0.369 |

| SMILES | z-score |
| --- | --- |
| O=C(Nc1ccc(Cl)c(Cl)c1)Nc1cc(S(=O)(=O)N2CCOCC2)ccc1N1CCCC1 | 0.00467 |
| CCOC(=O)C(NC(=O)c1ccccc1)(OCc1ccc(F)cc1)C(F)(F)F (stereo unspecified) | 0.14 |
| CCc1nc(NCCCCCO)c2nnn(Cc3ccccc3F)c2n1 | -0.538 |
| COc1ccc(-c2nnn(CC(=O)N(C3CCCCC3)C(C)C(=O)NC3CCCC3)n2)cc1OC (stereo unspecified) | 1.3 |
| CC(C)c1ccc(S(=O)(=O)c2nnn3c2nc(N2CCCCC2)c2ccccc23)cc1 | -0.645 |
| CCC1=NN(C(=O)c2cccc(Br)c2)C(O)(c2ccc(Br)cc2)C1 (stereo unspecified) | 3.84 (active) |
| CCOc1ccc2c(c1)c(N=Nc1cccc(C(=O)O)c1)c(O)n2C | -0.0674 |
| Cc1cccc(C)c1NC(=O)C(c1cccc([N+](=O)[O-])c1)N(C)C(=O)c1ccccn1 (stereo unspecified) | -0.125 |
| COc1ccc(C2CC(c3ccc(Cl)c(Cl)c3)Nc3nc(N)nn32)cc1 (stereo unspecified) | 3.08 (active) |
| O=S(=O)(Nc1ncccn1)c1ccc(Nc2ncnc3ccccc23)cc1 | 0.439 |
| Cc1ccc(C(=O)c2oc3ccccc3c2NC(=O)c2cc(-c3ccccc3O)n[nH]2)cc1 | 0.291 |
| CC1=C(n2nnc3ccccc32)C(c2ccccc2)C(C#N)=C(N)O1 (stereo unspecified) | 3.38 (active) |
| COc1cc(/C=C2\SC(=S)N(CC(=O)Nc3ccccn3)C2=O)cc(OC)c1OC | -0.0617 |
| CCOc1ccc(C2/C(=C(/O)c3ccccc3)C(=O)C(=O)N2CCCN(C)C)cc1OC (stereo unspecified) | 0.188 |
| COc1cc(NC(=O)c2ccc(C)cc2)c(OC)cc1NC(=O)CN1CCOCC1 | -0.672 |
| O=C(Nc1ccc2[nH]c(=S)sc2c1)c1ccccc1 | 11.9 (active) |
| COC(=O)NCc1ccc(S(=O)(=O)N2CCOCC2)cc1 | 0.235 |
| CCOc1ccccc1N1CCN(C(=S)NC(=O)C23CC4CC(CC(C4)C2)C3)CC1 | 4.1 (active) |
| CNS(=O)(=O)c1ccc(NC(=O)c2nc3nc(C)cc(C(F)F)n3n2)cc1 | -0.548 |
| N=c1c2c(-c3ccccc3)c(-c3ccccc3)n(Cc3ccco3)c2ncn1CCN1CCOCC1 | -0.19 |
| Cc1cc(C)c2c(=O)n(CC(=O)N3CCC(N4CCCCC4)CC3)sc2n1 | -0.421 |
| CC1(c2ccccc2)CC(C)(C)N2C(=O)C3(C(C#N)=C(N)Oc4cc(O)ccc43)c3cccc1c32 (stereo unspecified) | -0.217 |
| Cc1ccccc1C1C(C#N)=C2NC(=O)c3c(sc4c3CCCCC4)N2C2=C1C(=O)CC(C)(C)C2 (stereo unspecified) | 1.56 |

| SMILES | z-score |
| --- | --- |
| COc1ccc(C(=O)Nc2c(C)ccc3nsnc23)cc1[N+](=O)[O-] | 0.723 |
| CCCNC1=C(N(C(C)=O)c2cccc(F)c2)C(=O)c2ccccc2C1=O | -1.55 |
| CC(C)(C)C(=O)NC(=S)NCc1ccccc1 | -0.201 |
| COc1cc(N2C(=O)c3ccccc3C2=O)c(Cl)cc1C(=O)OCC(=O)NCc1ccco1 | 0.165 |
| COc1cc(C(=O)NCCc2ccc3c(c2)OCCO3)ccc1OCC(=O)N1CCOCC1 | 0.0469 |
| CNC(=O)CCSc1ccc(C)cc1 | 1.02 |
| CCOc1cccc(-c2cc(-c3n[nH]c(=S)n3CC)c3ccccc3n2)c1 | 2.09 |
| Cc1cccc(OCC(O)CN2C(C)(C)CC(O)CC2(C)C)c1C (stereo unspecified) | 1.1 |
| O=C(CSc1nnnn1-c1cccc2c1CCCC2)N1CCCC1 | 0.0215 |
| COC(=O)c1cc2ccccn2c2c(C(=O)OC)c(C(=O)OC)cc1-2 | 0.219 |
| Cc1cc(NC(=O)C(C)C)ncc1NC(=O)Cc1ccccc1 | 1.07 |
| Cn1c(=O)oc2cc(S(=O)(=O)N3CCC(C(=O)NCc4cccs4)CC3)ccc21 | 0.158 |
| COc1cc(NC(=O)c2ccc(COCC(F)(F)F)o2)cc(OC)c1OC | 2.1 |
| CN(C)c1ccc(/C=N\NC(=S)SCN2C(=O)C3CCC(C)(C2=O)C3(C)C)cc1 (stereo unspecified) | 1.74 |
| Cc1ccc(-n2c(Cc3cccn3C)nnc2SCC(=O)NC2CCCCC2)cc1 | 0.061 |
| CCCCCCN1C2=NCCN2c2ccccc21 | 7.63 (active) |
| O=C(O)CN=C(NS(=O)(=O)c1ccccc1)c1ccccc1 | 4.61 (active) |
| Cc1ccc(-c2ccc(SCC(=O)c3ccccc3)nn2)cc1 | 0.138 |
| CC(C)CNC(=S)NNC(=O)c1ccc(OC(F)F)cc1 | -0.0885 |
